Pf growth 48h: P. falciparum growth inhibition at 48 hours (one generation) | P. falciparum luciferase growth in erythrocytes, 48 h | Potency, µM (doses to about 28.7 µM), for the others: at the top dose activity change, negative = inhibition, hits mostly inhibitors | actives 5.9% (n = 310,000) | AID 504832; further: potency means the concentration at half of the fitted maximal effect; on the % scale 0 is the no-effect control and ±100 the full control effect
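A one-generation exposure of luciferase-tagged malaria parasites in RPMI 1640/Albumax erythrocyte culture, 37 C and 5% CO2. Inhibition is inferred from decreased luminescence after adding detection reagent.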
Shiga toxin inh: inhibitors of Shiga toxin in Vero cells | inhibition, % at 38.7 µM | Vero cells, Shiga toxin protein synthesis inhibition reporter | actives 9.2% (n = 290,000); in the data active means inhibition mostly above about 28%, no sharp cut-off; inactive means mostly below about 43%; further: 0% is about no effect
Pf growth 96h: inhibits malaria parasite growth, 96 h | P. falciparum luciferase reporter growth, 96 h | Potency, µM (titrated, usually from 28.7 µM), without a hit: at the top dose activity change, negative = inhibition, usual class: inhibitors | actives 6.9% (n = 320,000); further: potency means the concentration at half of the fitted maximal effect; on the % scale 0 is the no-effect control and ±100 the full control effect
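Parasite growth measured via integrated firefly luciferase reporter in P. falciparum. Infected erythrocytes at 2% hematocrit, 0.05% parasitemia final were treated 96 hours at 37 C under 5% CO2, and luminescence was read.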
HCMV antiviral: human cytomegalovirus inhibition; HFF cells, HCMV-luciferase reporter, 72 h; hits give low values; activity change, negative = inhibition, % at 57.5 µM; actives 4.5% (n = 410,000); AID 1259415; in the data active means activity change below about -60%; inconclusive means no clear call, values can overlap the other calls; inactive means above about -39%; further: on the % scale 0 is the no-effect control and ±100 the full control effect
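Two compound doses tested in HFFs infected with HCMV-luciferase, MOI 1 PFU/cell, 72 h at 37C. Lysate luminescence read with OneGlo; data normalized against buffer-only and 10uM Salinomycin inhibitor controls.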
Cycloheximide cs: counter-screen hit for Shiga toxin inhibitors, cycloheximide | max response, % | actives 12% (n = 300,000) | cell reporter, cycloheximide protein synthesis inhibition counterscreen; in the data active means max response mostly above about 13%, no sharp cut-off; inactive means mostly below about 14%; further: read at 38.3 µM for the half of the compounds with a filed dose; 0% is about no effect
* hit, by the source's call; ? = inconclusive; / = no result given; ! = repeats disagree; [ ] = remark or other dose. Shown are actives, neighbours in structure and some others; about 20% of the full set was active somewhere. Unless noted, the call rests on the fitted dose curve; in most records, active means well fitted inhibition curve with a large enough effect; inconclusive means small, poorly fitted or top-dose-only effect, or another doubt; inactive means no such curve, though single readings can be large or run the other way.

SMILES	Pf growth 48h	Shiga toxin inh	Pf growth 96h	HCMV antiviral	Cycloheximide cs
COc1ccc(-c2nc(-c3ccccc3)nc(N3CCN(C)CC3)c2C#N)cc1	?	-9	13µM*	-30	-1
CCSc1nsc(NC(=O)Nc2ccccc2Cl)n1	/	/	/	29	/
Cc1ccc(CN2C3CCCC2CC(NC(=S)NCc2ccccc2)C3)cc1 (stereo not given)	12µM*	-2	0%	-67*	1
CS(=O)(=O)N1CCCC(C(=O)NCc2cccs2)C1 (stereo not given)	-4%	16	5.9µM*	-22	-1
CCS(=O)(=O)N1N=C(c2cccc(NS(C)(=O)=O)c2)CC1c1ccc(C)cc1 (stereo not given)	-12%	31	1%	43	28*
COc1cccc(NC(=O)CCNS(=O)(=O)c2ccc3c(c2)CC(C)N3C(=O)C2CC2)c1 (stereo not given)	1%	-10	51%	-71*	9
C=CCNc1ccc2c(c1)OC[C@@H](CC(C)C)NS2(=O)=O	/	/	/	-23	/
Nc1ccc(-c2nc3cc(N)ccc3s2)cc1	136%	67*	?	58	38*
Cc1nnc(SCC(=O)N2N=C(c3ccc(Cl)cc3)CC2c2ccco2)[nH]c1=O (stereo not given)	27%	46	39%	?	18*
CC(=O)Nc1ccc2c(c1)N(C(C)=O)c1ccccc1CC2	?	-11	?	3	-1
COc1ccc(NC(=O)c2c(C(=O)Nc3ccccc3)sc3nc(C)cc(=O)n23)cc1	/	/	/	-19	/
CC(C)NC(=O)C1(C)CSCC(=O)N1C1CCN(Cc2ccccc2)CC1 (stereo not given)	/	/	/	5	/
CC(Sc1nc(N)cc(=O)[nH]1)C(=O)Nc1nc2c(s1)CCCC2 (stereo not given)	33%	1	?	?	-4
COc1cccc2c(Cl)c(CC=C(Cl)Cl)c(C)nc12	?	2	-6%	-28	0
Nc1nc(-c2cc(-c3ccccc3)no2)cs1	-11%	69*	309%	58	32*
COc1ccc(NC(=O)c2cccnc2)cc1	36%	11	?	16	8
O=C(CSCc1c(F)cccc1Cl)NCc1cccnc1	-1%	-2	?	-18	2
CC(=O)Nc1cc(-c2nc3ccccc3s2)ccc1C	/	/	/	93	/
Cc1ccc(CN2CCN(Cc3cccn3-c3ccccn3)CC2CCO)cc1 (stereo not given)	-1%	-10	46%	29	1
CCc1ccc(CNc2ccc(N3CCN(C(C)=O)CC3)cc2)cc1	-20%	-5	-1%	-80*	7
Cc1nn(-c2cc(N(S(C)(=O)=O)S(C)(=O)=O)c(Cl)cc2Cl)c(=O)n1C	0%	-6	-12%	23	-3
CN(C)S(=O)(=O)c1cccc(NC(=O)COC(=O)c2cc(=O)c3ccccc3o2)c1	38%	22	43%	-15	5
Cc1ccc(S(=O)(=O)N(C)c2cc(S(=O)(=O)N3CCC(C)CC3)c(C)cc2C)cc1	10µM*	7	12µM*	?	-1
O=C(Nc1cc(Br)ccc1O)c1cc(-c2ccco2)on1	?	59*	218%	?	19
CC1=Nc2ccccc2N=C(NC(=O)CN2CCN(c3ccccc3)CC2)C1c1ccccc1 (stereo not given)	5.9µM*	-9	?	-14	2
SMILES	Pf growth 48h	Shiga toxin inh	Pf growth 96h	HCMV antiviral	Cycloheximide cs
O=C(CSCc1ccc(F)cc1)N1CCc2c([nH]c3ccccc23)C1c1ccc(F)cc1 (stereo not given)	/	/	/	23	/
Cc1cccc(CS(=O)(=O)Cc2ccc(C(=O)NC(C)c3ccccc3)o2)c1 (stereo not given)	?	8	37%	19	3
CCNC(=O)C(=O)NCc1ccncc1	2%	-5	2%	12	-2
CNC(=O)N(O)C1N(/N=C/c2ccccc2F)C(=S)SC1(C)C (stereo not given)	1%[0.00184 µM]	-10	1%	-27	-4
COc1ccc(NC(=O)Nc2cn(CC(C)C)c(=O)c3ccccc23)c(OC)c1	/	/	/	-104*	/
O=C(NNS(=O)(=O)c1ccc2ccccc2c1)c1cccnc1	9%	-4	1%	13	0
Cc1cc(C)nc(NC(N)=NCCc2ccccc2)n1	/	/	/	-96*	/
C=CCNCCOc1ccc(C)cc1[N+](=O)[O-]	1%	7	-38%	44	3
CNCC(C)COc1ccccc1OCc1ccccc1 (stereo not given)	?	-17	12µM*	-35	-3
CCOC(=O)c1sc(NC(=O)c2ccccc2OCC)nc1C	-7%	69	6%	-20	36*
COc1ccc(S(=O)(=O)NCCc2sc(-c3cccnc3)nc2C)cc1OC	/	/	/	-19	/
CN1CCN(S(=O)(=O)c2cccc(C(=O)Nc3cc(C(F)(F)F)ccc3N3CCCC3)c2)CC1	-16%	/	?	-34	/
COc1ccc(CN2C(=O)C(n3c(C)ccc3C)c3cc(F)ccc32)cc1 (stereo not given)	/	/	/	-22	/
O=C(N/N=C\c1cccc(Cl)c1)c1n[nH]c2c1CCCC2	104%	78*	35%	81	59*
COc1ccc(OC)c(NS(=O)(=O)c2ccc(-c3cc(C)no3)s2)c1	/	/	/	0	/
Cc1ccc(Nc2nc(N)nc(CSCCO)n2)cc1	110%	60*	64%	58	31*
COc1ccc(CCn2c(=O)[nH]c3cc(C(=O)NCCc4ccccc4)ccc3c2=O)cc1OC	43%	25*	38%	/	25*
CC1CCN(c2nc(-c3ccc(C(C)(C)C)cc3)nc3ccccc23)CC1	/	/	/	18	/
CCOC(=O)N1CCN(C(=O)c2cccn3c(=O)c4cc(Cl)ccc4nc23)CC1	6%	-8	?	55	1
CN(C)c1ccc(C(=O)OCC(=O)NCCCc2ccccc2)cc1	-7%	-9	2%	-2	-8
COc1ccc(Nc2ccccc2NC(=O)c2ccccc2Br)cc1	1.7µM*	6	2.1µM*	?	0
Cc1ccc(NCC(O)C(O)C(O)CO)c(N=Nc2ccccc2)c1C (stereo not given)	-4%	-3	?	-36	-4
CC(C)c1ccc2c(c1)C(N1CCNCC1)Cc1ccc(F)cc1S2 (stereo not given)	/	/	/	-98*	/
Cc1ccc(CN2CCC(CNC(=O)Nc3cccc(Cl)c3C)C2)cc1 (stereo not given)	/	/	/	-36	/
COc1ccc(CNC(=S)Nc2cccc(C)c2)cc1	/	-12	-24%	-31	4
CC(C)(C)c1ccc(S(=O)(=O)NNC(=O)c2cc3ccccc3[nH]2)cc1	69%	54*	179%	159	27*
O=C(COc1ccc(Cl)cc1)Nc1ccc(Cl)cn1	93%	34	/	-10	26*
COCC(C)n1c(C)cc(C(=O)CSc2nc3ccccc3c(=O)[nH]2)c1C (stereo not given)	?	45	?	?	16*
